Measurements from PubChem BioAssay (NCI).
About 79,000 compounds went through this panel and 15% of them were active in at least one assay; those are over-represented in the sample as a whole. Activity calls are given as the source filed them. Rule as the data show it: active = growth inhibition above about 70%; inactive = the rest.

Assays:
[1] = NCI Yeast Anticancer Drug Screen. Data for the rad50 strain (AID 155);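 also: 0% = growth of vehicle-only cultures of the same strain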; conditions: S. cerevisiae rad50 strain growth inhibition, hits give high values
Outline: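 Readout: growth inhibition relative to vehicle-treated cultures. Compound exposure was carried out in a genetically defined yeast strain deficient in DNA damage repair.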

[2] = NCI Yeast Anticancer Drug Screen. Data for the mec2-1 strain (AID 157); conditions: S. cerevisiae mec2-1 strain, hits give high values
Outline: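 Growth inhibition is read against vehicle-treated controls after compound exposure of the mec2-1 yeast strain, which is defective in DNA damage repair or cell cycle control.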

[3] = NCI Yeast Anticancer Drug Screen. Data for the sgs1 mgt1 strain (AID 161);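 also: 0% = growth of cultures given vehicle only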; conditions: S. cerevisiae sgs1 mgt1 strain, hits give high values
Outline: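 Growth of a repair-deficient yeast mutant was monitored after compound treatment and expressed as inhibition relative to vehicle-treated cultures.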

[4] = NCI Yeast Anticancer Drug Screen. Data for the cln2 rad14 strain (AID 165);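 also: 0% = growth equal to vehicle treated cultures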; conditions: S. cerevisiae cln2 rad14 strain, hits give high values
Outline: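 Growth inhibition, relative to vehicle-treated controls, is the read-out. The test organism is a yeast strain with defined genetic alterations, cln2 rad14.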

[5] = NCI Yeast Anticancer Drug Screen. Data for the bub3 strain (AID 167); conditions: S. cerevisiae bub3 mutant strain, hits give high values
Outline: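 Readout: yeast growth inhibition, expressed relative to vehicle-only wells. The test organism is a mutant strain from a panel with lesions in DNA repair or checkpoint genes.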

[6] = NCI Yeast Anticancer Drug Screen. Data for the mlh1 rad18 strain (AID 175); conditions: S. cerevisiae mlh1 rad18 strain growth inhibition, hits give high values
Outline: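 Cells of a genetically altered yeast strain, deficient in DNA damage repair, were treated with compound. Their growth was then compared with that of vehicle-treated cultures to give inhibition.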

[7] = at 5.0 µM (retest, dose inferred, filed as 0.5)
[8] = at 50.0 µM (retest, dose inferred, filed as 5.0)

Measured: growth inhibition

CCCCn1cnc2c(SCc3ccccc3[N+](=O)[O-])nc(N)nc21
active: [1]; at 50.0 µM 94.9% | [2]; at 50.0 µM 98.2% | [3]; at 50.0 µM 96.9% | [4]; at 50.0 µM 90.4% | [5]; at 50.0 µM 98.7% | [6]; at 50.0 µM 96.7%
inactive: [1]; [7] 1% | [1]; [8] -2% | [2]; [7] -2% | [2]; [8] 1% | [3]; [7] 1% | [3]; [8] 2% | [4]; [7] -15% | [4]; [8] -27% | [5]; [7] 1% | [5]; [8] 30% | [6]; [7] 3% | [6]; [8] 3%

O=CC(=O)CC(O)CO (stereo not given)
inactive: [1]; [7] 0% | [2]; [7] 5% | [2]; [8] 69% | [3]; [7] 4% | [3]; at 50.0 µM 67.6% | [4]; [7] 1% | [5]; [7] 0% | [6]; [7] -14% | [6]; [8] 67%
active: [1]; [8] 74% | [1]; at 50.0 µM 78.4% | [2]; at 50.0 µM 72.9% | [3]; [8] 81% | [4]; [8] 94% | [4]; at 50.0 µM 89.3% | [5]; [8] 87% | [5]; at 50.0 µM 98.7% | [6]; at 50.0 µM 76.3%

CCOC(=O)C1=C(Nc2ccc(Cl)c(Cl)c2)OC/C1=N\NS(=O)(=O)c1ccc(C)cc1
active: [3]; at 50.0 µM 80.3%
inactive: [1]; [7] 24% | [1]; [8] 24% | [1]; at 50.0 µM 17.6% | [2]; [7] 15% | [2]; [8] 15% | [2]; at 50.0 µM 51.9% | [3]; [7] 22% | [3]; [8] 22% | [4]; [7] 5% | [4]; [8] 5% | [4]; at 50.0 µM 51.6% | [5]; [7] 15% | [5]; [8] 15% | [5]; at 50.0 µM 63% | [6]; [7] 27% | [6]; [8] 27% | [6]; at 50.0 µM 64.2%

Oc1ccc(C2Oc3ccccc3C=C2c2ccccc2)cc1 (stereo not given)
active: [1]; [8] 98% | [2]; [8] 99% | [3]; [8] 99% | [4]; [8] 99% | [5]; [8] 99% | [6]; [7] 81% | [6]; [8] 98%
inactive: [1]; [7] 51% | [1]; at 50.0 µM -10.4% | [2]; [7] 58% | [2]; at 50.0 µM -25.8% | [3]; [7] 61% | [3]; at 50.0 µM -5.2% | [4]; [7] 15% | [4]; at 50.0 µM -14.8% | [5]; [7] 13% | [5]; at 50.0 µM -1.25% | [6]; at 50.0 µM -7.45%

C=C1CC2(OC1=O)C(=O)N(C)c1ccccc12 (stereo not given)
active: [1]; at 50.0 µM 84.5% | [2]; at 50.0 µM 87.5% | [3]; at 50.0 µM 82.6% | [5]; [8] 73% | [5]; at 50.0 µM 88.2% | [6]; [8] 71% | [6]; at 50.0 µM 91.7%
inactive: [1]; [7] -118% | [1]; [8] 63% | [2]; [7] -31% | [2]; [8] 52% | [3]; [7] -38% | [3]; [8] 67% | [4]; [7] -49% | [4]; [8] 22% | [4]; at 50.0 µM 15% | [5]; [7] -47% | [6]; [7] -111%

Clc1cc2c(c3ncccc13)OCN(CCc1ccccc1)C2
active: [1]; at 50.0 µM 98.7% | [2]; at 50.0 µM 94.2% | [3]; at 50.0 µM 99.2% | [4]; at 50.0 µM 78.5% | [6]; at 50.0 µM 98.4%
inactive: [1]; [7] 5% | [1]; [8] 8% | [2]; [7] -3% | [2]; [8] -5% | [3]; [7] 2% | [3]; [8] 7% | [4]; [7] 1% | [4]; [8] 16% | [5]; [7] 4% | [5]; [8] 0% | [5]; at 50.0 µM 69.6% | [6]; [7] 2% | [6]; [8] 10%

O=[N+]([O-])/C(C(Cl)=C(Cl)Cl)=C(/Cl)SCc1ccccc1
active: [1]; [7] 100% | [1]; [8] 99% | [1]; at 50.0 µM 89.8% | [2]; [7] 100% | [2]; [8] 99% | [2]; at 50.0 µM 93.4% | [3]; [7] 99% | [3]; [8] 99% | [3]; at 50.0 µM 90.1% | [4]; [7] 99% | [4]; [8] 99% | [4]; at 50.0 µM 91.5% | [5]; [7] 99% | [5]; [8] 99% | [5]; at 50.0 µM 91.5% | [6]; [7] 99% | [6]; [8] 99% | [6]; at 50.0 µM 86.2%

O=C1c2ccccc2C(=O)C2(C(c3ccccc3)c3ccccc3)N=NCC12 (stereo not given)
inactive: [1]; [7] -5% | [1]; [8] 15% | [1]; at 50.0 µM 4.15% | [2]; [7] -1% | [2]; [8] -7% | [2]; at 50.0 µM 11.9% | [3]; [7] 0% | [3]; [8] 18% | [3]; at 50.0 µM 7.95% | [4]; [7] 5% | [4]; [8] 5% | [4]; at 50.0 µM -7.15% | [5]; [7] 27% | [5]; [8] 42% | [5]; at 50.0 µM 30.1% | [6]; [7] 13% | [6]; [8] 21% | [6]; at 50.0 µM 12.2%

O=C1C=CC(=O)C(c2ccc(Cl)cc2)=C1
inactive: [1]; [7] 45% | [2]; [7] 54% | [3]; [7] 33% | [4]; [7] 40% | [5]; [7] 44% | [6]; [7] 32%
active: [1]; [8] 96% | [1]; at 50.0 µM 90.8% | [2]; [8] 97% | [2]; at 50.0 µM 93% | [3]; [8] 99% | [3]; at 50.0 µM 92.8% | [4]; [8] 99% | [4]; at 50.0 µM 91.5% | [5]; [8] 97% | [5]; at 50.0 µM 92% | [6]; [8] 98% | [6]; at 50.0 µM 90.8%

COC(=O)/C(C#N)=C(/SC)N(C)C
inactive: [1]; [7] 4% | [1]; [8] 7% | [1]; at 50.0 µM 4.35% | [2]; [7] 8% | [2]; [8] 15% | [2]; at 50.0 µM 4.1% | [3]; [7] 2% | [3]; [8] 10% | [3]; at 50.0 µM -10.3% | [4]; [7] 6% | [4]; [8] 7% | [4]; at 50.0 µM 38.6% | [5]; [7] 0% | [5]; [8] 7% | [5]; at 50.0 µM 2.55% | [6]; [7] 12% | [6]; [8] 11% | [6]; at 50.0 µM -10.3%
